Laboratory results taken from PubChem BioAssay (Tox21).
Several values for one entry are separate records, joined by “and”; a condition that tells them apart may be missing. Equal values may be shown once. Records with an inconclusive call do not appear. Some structures have more than one record in an assay (separate samples or runs), and their calls can disagree. Activity calls are given as the source filed them. Unless noted, calls follow the shape of the dose curve; as a rule, active = well fitted curve in the direction sought with a large enough effect in the repeat runs; inconclusive = weak or mixed curves; inactive = no such curve, though single readings can be large; an effect the other way counts as inactive or inconclusive.

Experiments:
[1] = qHTS assay to test for compound auto fluorescence at 535 nm (green) in HEK293 cells (AID 720680)
[2] = qHTS assay to test for compound auto fluorescence at 460 nm (blue) in HEK293 cell free culture (AID 720681)
Method in brief: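 Blue fluorescence (Ex 405/Em 460 nm, triamterene-equivalent) was read immediately after pin transfer of compound or DMSO into medium (DMEM, 10% FBS) without cells.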

[3] = qHTS assay to test for compound auto fluorescence at 535 nm (green) in HEK293 cell free culture (AID 720682)
Method in brief: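 Intrinsic compound fluorescence is measured in culture medium containing 10% FBS, with excitation at 485 nm and detection at 535 nm, referenced to fluorescein.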

[4] = qHTS assay to test for compound auto fluorescence at 590 nm (red) in HEK293 cell free culture (AID 720683)
Method in brief: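 Red-channel autofluorescence of compounds in culture medium (DMEM, 10% FBS), no cells, measured at 540/590 nm. Rose Bengal sodium is the reference fluorophore for equivalence.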

[5] = qHTS assay to test for compound auto fluorescence at 460 nm (blue) in HepG2 cell free culture (AID 720685)
Method in brief: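 Compound (23 nL) or DMSO pinned into cell-free MEM with 10% FBS; blue fluorescence read at 405/460 nm excitation/emission, expressed as auto-fluorescence equivalency to triamterene.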

[6] = qHTS assay to test for compound auto fluorescence at 535 nm (green) in HepG2 cell free culture (AID 720686)
[7] = qHTS assay to test for compound auto fluorescence at 460 nm (blue) in HepG2 cells (AID 720687)
Method in brief: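 Blue-channel autofluorescence (Ex/Em 405/460 nm, triamterene-equivalent) was measured after 1 hr compound exposure at 37 C, 5% CO2. Cells were HepG2, plated overnight at 37 C in MEM plus 10% FBS.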

[8] = target: Glucocorticoid receptor (Homo sapiens) (UniProt P04150); assay: qHTS assay to identify small molecule agonists of the glucocorticoid receptor (GR) signaling pathway (AID 720691; active = well fitted activation curve with a large enough effect in the signal ratio in the repeat runs, not every such curve was filed as active; the % refers to the signal ratio)
Sequence of Glucocorticoid receptor (Homo sapiens) (P04150 whole entry, looked up): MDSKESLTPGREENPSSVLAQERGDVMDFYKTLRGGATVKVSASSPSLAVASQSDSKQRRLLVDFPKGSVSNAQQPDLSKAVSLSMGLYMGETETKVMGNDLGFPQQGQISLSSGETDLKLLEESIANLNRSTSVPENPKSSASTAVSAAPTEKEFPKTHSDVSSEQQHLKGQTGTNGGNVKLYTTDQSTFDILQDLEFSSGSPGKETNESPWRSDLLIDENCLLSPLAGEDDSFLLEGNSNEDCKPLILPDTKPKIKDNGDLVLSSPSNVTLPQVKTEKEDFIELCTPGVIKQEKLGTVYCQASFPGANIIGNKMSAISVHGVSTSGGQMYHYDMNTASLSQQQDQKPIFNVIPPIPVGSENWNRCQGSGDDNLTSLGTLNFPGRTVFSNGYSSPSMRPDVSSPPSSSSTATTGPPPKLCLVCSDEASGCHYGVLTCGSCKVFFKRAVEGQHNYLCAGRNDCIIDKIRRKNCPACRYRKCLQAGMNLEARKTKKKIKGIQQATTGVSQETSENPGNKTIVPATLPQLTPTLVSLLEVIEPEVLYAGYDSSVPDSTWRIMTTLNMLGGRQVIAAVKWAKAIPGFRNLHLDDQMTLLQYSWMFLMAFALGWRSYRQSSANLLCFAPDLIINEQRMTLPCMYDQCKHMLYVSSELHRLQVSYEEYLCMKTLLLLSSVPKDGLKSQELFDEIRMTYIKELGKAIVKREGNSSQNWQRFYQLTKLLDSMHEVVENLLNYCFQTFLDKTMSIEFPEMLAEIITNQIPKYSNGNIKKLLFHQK
Method in brief: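 Fluorescence intensity from LiveBLAzer B/G FRET substrate (2 h, room temperature) reports beta-lactamase expression driven by the glucocorticoid response element in GR-bla HeLa cells after 18 h compound exposure at 37 C.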

[9] = target: Glucocorticoid receptor (Homo sapiens) (UniProt P04150); assay: qHTS assay to identify small molecule antagonists of the glucocorticoid receptor (GR) signaling pathway (AID 720692; active = well fitted inhibition curve with a large enough effect in the signal ratio in the repeat runs, not every such curve was filed as active; the % refers to the signal ratio)
Method in brief: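 HeLa GR-bla cells; cmpd + dex 5 nM final, 18 h 37 C; LiveBLAzer B/G FRET substrate 2 h RT; fluorescence intensity read. Antagonist mode, qHTS.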

[10] = qHTS assay to identify small molecule antagonists of the glucocorticoid receptor (GR) signaling pathway - cell viability counter screen (AID 720693); also: nearly all actives have a fitted effect of over 55% in size
[11] = qHTS assay for identifying genotoxic compounds that show differential cytotoxicity against isogenic chicken DT40 cell lines with known DNA damage response pathways - wild type cell line (AID 743012); also: nearly all actives have a fitted effect of over 60% in size; also: potency is read from the fitted curve at half-maximal effect
Method in brief: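 Wild type DT40, 300 cells/well, ~0.5 h settle at 37 C/5% CO2; compounds in DMSO added by pintool; 40 h at 37 C/5% CO2; CellTiter-Glo, 30 min RT; luminescence.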

[12] = qHTS assay for identifying genotoxic compounds that show differential cytotoxicity against isogenic chicken DT40 cell lines with known DNA damage response pathways - Rev3 mutant cell line (AID 743014); also: nearly all actives have a fitted effect of over 55% in size; also: potency is read from the fitted curve at half-maximal effect
[13] = qHTS assay for identifying genotoxic compounds that show differential cytotoxicity against isogenic chicken DT40 cell lines with known DNA damage response pathways - Rad54/Ku70 mutant cell line (AID 743015); also: nearly all actives have a fitted effect of over 60% in size
[14] = qHTS assay to identify small molecule antagonists of the androgen receptor (AR) signaling pathway - cell viability counter screen (AID 743033; also: nearly all actives have a fitted effect of over 45% in size)
[15] = qHTS assay to identify small molecule antagonists of the androgen receptor (AR) signaling pathway using the MDA cell line - cell viability counter screen (AID 743041; also: nearly all actives have a fitted effect of over 45% in size)
Method in brief: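 R1881-driven MDA-kb2 AR-luc cells, 3,000/well, were dosed with library compounds for 16 h; cell health came from CellTiter-Fluor fluorescence in the reporter wells.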

Measured: Potency

CC(=O)C(C)C
inactive: all assays above

Nc1cccc(C(F)(F)F)c1
not listed: [5] | [8] | [9]
inactive: all other assays above

CCCCC(=O)O
not listed: [8]
inactive: all other assays above

CC[N+](CC)(CC(=O)Nc1c(C)cccc1C)Cc1ccccc1
inactive and 43.3 µM (active): [11]
inactive and 30.6 µM (active): [12]
not listed: [8] | [9]
inactive: all other assays above
